Laboratory results taken from ChEMBL document CHEMBL3433997, “St. Jude Leishmania screening dataset” (2016).

The compounds below were run against Solute carrier family 2, facilitated glucose transporter member 1 (Homo sapiens) (UniProt P11166) (assay: ST_JUDE_LEISH: Cytotoxicity at 2uM final concentration against transgenic Leishmania Mexicana promastigotes LmGLUT1 that are glucose transport deficient and complemented with the human glucose transporter GLUT1. Activity is measured by DNA content using SYBR green in vitro).
Chain of Solute carrier family 2, facilitated glucose transporter member 1 (Homo sapiens) (P11166 whole entry): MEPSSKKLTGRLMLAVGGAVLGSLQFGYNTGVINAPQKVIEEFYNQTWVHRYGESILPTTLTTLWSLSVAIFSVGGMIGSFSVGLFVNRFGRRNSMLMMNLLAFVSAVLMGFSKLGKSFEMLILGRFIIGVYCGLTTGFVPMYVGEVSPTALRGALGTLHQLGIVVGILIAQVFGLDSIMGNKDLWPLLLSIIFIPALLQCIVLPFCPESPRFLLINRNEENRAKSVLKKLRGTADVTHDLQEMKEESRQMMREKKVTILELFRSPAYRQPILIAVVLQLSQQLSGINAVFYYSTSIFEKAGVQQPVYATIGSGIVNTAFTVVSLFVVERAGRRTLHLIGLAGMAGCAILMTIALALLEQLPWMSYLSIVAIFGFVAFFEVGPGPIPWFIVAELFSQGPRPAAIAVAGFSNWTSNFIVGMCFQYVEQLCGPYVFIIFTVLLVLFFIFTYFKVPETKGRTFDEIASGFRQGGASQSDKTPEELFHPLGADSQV
Assay type: functional
In the case of `O=C(Nc1cccc(Cl)c1N1CCOCC1)C(Cl)(Cl)Cl`, the inhibition is reported as 1.32%. `Cn1cncc1C(=O)Nc1ccc(-c2ccc(-c3nc4cc(C(F)(F)F)ccc4[nH]3)cc2)cc1` gave an inhibition of 20.8%. `O=C(/C=C/c1ccc2ccccc2c1)NCC1(c2ccc(-c3ccccc3)cc2)CCOCC1` was tested, and the inhibition was 2.52%. Compound `O=C(Nc1cccc(C2=NCCN2)c1)Nc1cccc(C2=NCCN2)c1` has an inhibition of 1.69%. Compound `c1cc(CN2CCN(c3ccncc3)CC2)cc(-c2cccc(-c3nc4ccccc4[nH]3)c2)c1` has an inhibition of 2.65%. `Cc1nc2nc(N)nc(N)c2c(C)c1Cc1ccc(N)cc1` showed an inhibition of 3.4%. Work on `O=c1ccc2ccc(O)c(O)c2o1` yielded an inhibition of 7.05%. With `O=C(NCC(CCN1CCC(c2c[nH]c3ccccc23)CC1)c1ccccc1)Nc1ccc(Cl)c(Cl)c1` (stereo not given) the inhibition was 5.74%. `O=C(Cc1ccc(NC(=O)c2ccc(O)c(-c3ccc(Cl)c(Cl)c3)c2)cc1)NCCc1ccc(Cl)c(Cl)c1` was tested, and the inhibition was 2.01%. `COc1cccc(Nc2nc(C)cc(NC3CCN(Cc4ccccc4)CC3)n2)c1` was tested, and the inhibition was 5.81%. In the case of `O=C(O[C@@H]1CN[C@H](C#Cc2cc3c(Nc4ccc5c(cnn5Cc5ccccc5)c4)ncnc3s2)C1)N1CCCC1`, the inhibition is reported as -0.49%. In the case of `Cc1ccc(/C=C/C(=O)NCCCCCN2CCCN(C(=O)Nc3ccc(Cl)c(Cl)c3)CC2)cc1`, the inhibition is reported as 1.97%. Compound `CC(C)c1ccc2c(c1)c(SC(C)(C)C)c(CC(C)(C)C#N)n2Cc1ccc(Cl)cc1` has an inhibition of 3.18%. `CC(=O)c1cccc(S(=O)(=O)NCCCNc2nc3cc(C)cc(C)c3cc2C#N)c1` gave an inhibition of -0.68%. Compound `Cc1nnc2c(N(C(=O)NCCc3ccccc3)C(=O)NCCc3ccccc3)cc3cc(Cl)ccc3n12` has an inhibition of 11.2%. Work on `CC(C)(C)c1ccc(S(=O)(=O)Nc2ccccc2N2CCOCC2)cc1` yielded an inhibition of 6.54%. `COc1ccc(C2CC(=O)C3=C(C2)NC(C)=C(C(=O)OC(C)C)C3c2c(F)cccc2Cl)cc1OC` (stereo not given) was tested, and the inhibition was 2.24%. With `NC(=O)c1cccc(C(=O)Nc2ccc(-c3cccc(-c4nc5cc(F)ccc5[nH]4)c3)cc2)c1` the inhibition was 0.18%. Compound `Cc1nc(-c2nc(NCc3ccncc3)ncc2-c2ccsc2)sc1C` has an inhibition of -1.32%. In the case of `Cc1ccccc1C1CCN(C2CCC(NC(=O)c3cc(-c4ccc(Cl)cc4)cs3)CC2)CC1` (stereo not given), the inhibition is reported as 2.23%. `COCCN1CCC(C(=O)NCC(C)(C)c2nc(-c3ccc(Br)c(O)c3)c(-c3ccncc3)[nH]2)CC1` gave an inhibition of 7.2%. `Oc1ccc2nc(Nc3ccccc3)nc(NCCc3ccccc3)c2c1` gave an inhibition of 7.22%. In the case of `CCCCOc1ccc(-c2nc3ccccc3[nH]2)cc1`, the inhibition is reported as 9.74%. Compound `Cc1ccc(Cn2nc(Cl)c(N3CCNCC3)cc2=O)cc1NC(=O)Nc1ccc(-c2ccccc2)cc1` has an inhibition of 1.36%. `CC(C)Cc1csc(NC(=O)C=Cc2ccco2)c1C(=O)O` was tested, and the inhibition was -0.28%. `O=C(Nc1cccc(F)c1)N(Cc1ccc(-c2cccc(CN3CCNCC3)c2)cc1)C1CCN(Cc2ccccc2)CC1` was tested, and the inhibition was 7.44%. In the case of `CCCCCCCN1CC[C@@H](C[C@H](N)Cc2ccnc3ccc(OC)cc23)[C@@H](CC)C1`, the inhibition is reported as 0.24%. Work on `O=C(Nc1ccc(Cl)cc1)c1cc(Cl)cc2nc(C(F)(F)F)[nH]c12` yielded an inhibition of 9.28%. Work on `CN1CCN(c2cc(NC(=O)c3ccc(-c4ccc(Cl)cc4)cc3)ccc2Cl)CC1` yielded an inhibition of -0.77%. With `CCOc1cc(C(=O)Nc2cccnc2)cc(Br)c1OCCC(C)C` the inhibition was 1.25%. `CO/C(=C\C=C\c1cc2cc(Cl)c(Cl)cc2[nH]1)C(=O)NCCCN1CCN(c2cccc(OCC(=O)Nc3cccc(C(=O)c4ccccc4)c3)c2)CC1` was tested, and the inhibition was 4.84%. `O=C(/C=C/c1ccc(Cl)cc1)Nc1ccc2nc(CN3CCCC3)ccc2c1` showed an inhibition of 5.3%. In the case of `COCCn1c(SC(C)C(=O)Nc2cc(C(F)(F)F)ccc2Cl)nc2ccccc2c1=O` (stereo not given), the inhibition is reported as 0.17%. `CCCCNC(=N)Nc1ccc(OCCCOc2ccc(NC(=N)NCCCC)cc2)cc1` showed an inhibition of -1.92%. `CCNc1cc(C(=O)N[C@@H](Cc2ccccc2)[C@H](O)CNC2CCC(C)(C)C2)cc(N2CCCCS2(=O)=O)c1` (stereo not given in full) gave an inhibition of 2.05%. Work on `CCc1c(CCNCCCCCCNCCc2ccc3c(c2C)OCO3)ccc2c1OCO2` yielded an inhibition of 8.6%. `COc1cc2c(cc1N1CCN(C)CC1)N(C(=O)Nc1ccc(-c3ccncc3)c(Cl)c1Cl)CC2` was tested, and the inhibition was 0.34%. Work on `Cc1cccc2nc(-c3ccc(-c4ccc(CN5CCC(CO)CC5)cc4)s3)[nH]c12` yielded an inhibition of 3.72%. For `O=C(NC1CC1)c1ccc(Nc2nccc(-c3c(-c4cccc(NC(=O)c5c(F)cccc5F)c4)nn4ccccc34)n2)cc1`, the inhibition was 7.45%. With `CCCCCCOc1ccccc1C(=O)NCCOc1ccc(Cl)cc1` the inhibition was 3.58%.

The compounds below were run against Hexose transporter 1 (Plasmodium falciparum) (UniProt O97467) (assay: ST_JUDE_LEISH: Cytotoxicity at 2uM final concentration against transgenic Leishmania Mexicana promastigotes LmPfHT that are glucose transport deficient and complemented with the Plasmodium falciparum hexose transporter. Activity is measured by DNA content using SYBR green in vitro).
Assay type: functional
`O=C(Nc1cccc(Cl)c1N1CCOCC1)C(Cl)(Cl)Cl` showed an inhibition of 0.42%. Work on `Cn1cncc1C(=O)Nc1ccc(-c2ccc(-c3nc4cc(C(F)(F)F)ccc4[nH]3)cc2)cc1` yielded an inhibition of 15%. Compound `O=C(/C=C/c1ccc2ccccc2c1)NCC1(c2ccc(-c3ccccc3)cc2)CCOCC1` has an inhibition of 2.55%. Compound `O=C(Nc1cccc(C2=NCCN2)c1)Nc1cccc(C2=NCCN2)c1` has an inhibition of 5.37%. `c1cc(CN2CCN(c3ccncc3)CC2)cc(-c2cccc(-c3nc4ccccc4[nH]3)c2)c1` gave an inhibition of 2.34%. Work on `Cc1nc2nc(N)nc(N)c2c(C)c1Cc1ccc(N)cc1` yielded an inhibition of 8.1%. In the case of `O=c1ccc2ccc(O)c(O)c2o1`, the inhibition is reported as 5%. `O=C(NCC(CCN1CCC(c2c[nH]c3ccccc23)CC1)c1ccccc1)Nc1ccc(Cl)c(Cl)c1` (stereo not given) showed an inhibition of 2.72%. Compound `O=C(Cc1ccc(NC(=O)c2ccc(O)c(-c3ccc(Cl)c(Cl)c3)c2)cc1)NCCc1ccc(Cl)c(Cl)c1` has an inhibition of 2.38%. In the case of `COc1cccc(Nc2nc(C)cc(NC3CCN(Cc4ccccc4)CC3)n2)c1`, the inhibition is reported as 3.9%. `O=C(O[C@@H]1CN[C@H](C#Cc2cc3c(Nc4ccc5c(cnn5Cc5ccccc5)c4)ncnc3s2)C1)N1CCCC1` was tested, and the inhibition was 0.25%. In the case of `Cc1ccc(/C=C/C(=O)NCCCCCN2CCCN(C(=O)Nc3ccc(Cl)c(Cl)c3)CC2)cc1`, the inhibition is reported as 2.34%. `CC(C)c1ccc2c(c1)c(SC(C)(C)C)c(CC(C)(C)C#N)n2Cc1ccc(Cl)cc1` gave an inhibition of 0.69%. With `CC(=O)c1cccc(S(=O)(=O)NCCCNc2nc3cc(C)cc(C)c3cc2C#N)c1` the inhibition was 1.78%. `Cc1nnc2c(N(C(=O)NCCc3ccccc3)C(=O)NCCc3ccccc3)cc3cc(Cl)ccc3n12` was tested, and the inhibition was 10.1%. In the case of `CC(C)(C)c1ccc(S(=O)(=O)Nc2ccccc2N2CCOCC2)cc1`, the inhibition is reported as 4.11%. `COc1ccc(C2CC(=O)C3=C(C2)NC(C)=C(C(=O)OC(C)C)C3c2c(F)cccc2Cl)cc1OC` (stereo not given) gave an inhibition of 0.57%. With `NC(=O)c1cccc(C(=O)Nc2ccc(-c3cccc(-c4nc5cc(F)ccc5[nH]4)c3)cc2)c1` the inhibition was 0.01%. `Cc1nc(-c2nc(NCc3ccncc3)ncc2-c2ccsc2)sc1C` gave an inhibition of -0.89%. For `Cc1ccccc1C1CCN(C2CCC(NC(=O)c3cc(-c4ccc(Cl)cc4)cs3)CC2)CC1` (stereo not given), the inhibition was 3.13%. Work on `COCCN1CCC(C(=O)NCC(C)(C)c2nc(-c3ccc(Br)c(O)c3)c(-c3ccncc3)[nH]2)CC1` yielded an inhibition of 8.02%. `Oc1ccc2nc(Nc3ccccc3)nc(NCCc3ccccc3)c2c1` showed an inhibition of 6%. For `CCCCOc1ccc(-c2nc3ccccc3[nH]2)cc1`, the inhibition was 8.64%. Compound `Cc1ccc(Cn2nc(Cl)c(N3CCNCC3)cc2=O)cc1NC(=O)Nc1ccc(-c2ccccc2)cc1` has an inhibition of 5.15%. `CC(C)Cc1csc(NC(=O)C=Cc2ccco2)c1C(=O)O` was tested, and the inhibition was 0.8%. Compound `O=C(Nc1cccc(F)c1)N(Cc1ccc(-c2cccc(CN3CCNCC3)c2)cc1)C1CCN(Cc2ccccc2)CC1` has an inhibition of 6.99%. Work on `CCCCCCCN1CC[C@@H](C[C@H](N)Cc2ccnc3ccc(OC)cc23)[C@@H](CC)C1` yielded an inhibition of -1.97%. Work on `O=C(Nc1ccc(Cl)cc1)c1cc(Cl)cc2nc(C(F)(F)F)[nH]c12` yielded an inhibition of 15%. Compound `CN1CCN(c2cc(NC(=O)c3ccc(-c4ccc(Cl)cc4)cc3)ccc2Cl)CC1` has an inhibition of -0.81%. Work on `CCOc1cc(C(=O)Nc2cccnc2)cc(Br)c1OCCC(C)C` yielded an inhibition of -2.07%. Work on `CO/C(=C\C=C\c1cc2cc(Cl)c(Cl)cc2[nH]1)C(=O)NCCCN1CCN(c2cccc(OCC(=O)Nc3cccc(C(=O)c4ccccc4)c3)c2)CC1` yielded an inhibition of 2.82%. In the case of `O=C(/C=C/c1ccc(Cl)cc1)Nc1ccc2nc(CN3CCCC3)ccc2c1`, the inhibition is reported as 6.73%. `COCCn1c(SC(C)C(=O)Nc2cc(C(F)(F)F)ccc2Cl)nc2ccccc2c1=O` (stereo not given) was tested, and the inhibition was -0.22%. With `CCCCNC(=N)Nc1ccc(OCCCOc2ccc(NC(=N)NCCCC)cc2)cc1` the inhibition was -1.63%. Compound `CCNc1cc(C(=O)N[C@@H](Cc2ccccc2)[C@H](O)CNC2CCC(C)(C)C2)cc(N2CCCCS2(=O)=O)c1` (stereo not given in full) has an inhibition of 2.29%. `CCc1c(CCNCCCCCCNCCc2ccc3c(c2C)OCO3)ccc2c1OCO2` was tested, and the inhibition was 5.13%. `COc1cc2c(cc1N1CCN(C)CC1)N(C(=O)Nc1ccc(-c3ccncc3)c(Cl)c1Cl)CC2` gave an inhibition of 0.34%. Compound `Cc1cccc2nc(-c3ccc(-c4ccc(CN5CCC(CO)CC5)cc4)s3)[nH]c12` has an inhibition of 2.43%. For `O=C(NC1CC1)c1ccc(Nc2nccc(-c3c(-c4cccc(NC(=O)c5c(F)cccc5F)c4)nn4ccccc34)n2)cc1`, the inhibition was 8.87%. `CCCCCCOc1ccccc1C(=O)NCCOc1ccc(Cl)cc1` gave an inhibition of -1.45%.
